The values below come from PubChem BioAssay (Tox21).

Values joined by “and” are separate entries in the source; they are usually repeats but may differ in a detail not shown here. Equal entries are not always repeated. Results filed as inconclusive are left out. Some compounds were tested as several samples or in several runs, with calls that do not always agree. Active and inactive are the calls of the source. Unless noted, the call rests on the fitted dose curve; in most records, active means well fitted curve in the direction sought with a large enough effect in the repeat runs; inconclusive means weak or mixed curves; inactive means no such curve, though single readings can be large; an effect the other way counts as inactive or inconclusive.

A short description of experiment [1]: qHTS assay to identify small molecule agonists of the progesterone receptor (PR) signaling pathway - cell viability counter screen (AID 1346799; calls by dose curve; further: nearly all actives have a fitted effect of over 45% in size; further: potency means the concentration at half of the fitted maximal effect). The procedure, abridged: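 Luminescence from CellTiter-Glo, added after the beta-lactamase FRET read in the same wells, gave cytotoxicity in PR-UAS-bla HEK293T cells treated with compounds for 16 hr at 37C.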
(In general: qHTS replaces the single test concentration by a dilution series.)

The nature of experiment [2]: qHTS assay to identify small molecule antagonists of the TGF-beta/Smad signaling pathway - cell viability counter screen (AID 1346824). Further: nearly all actives have a fitted effect of over 50% in size. In outline: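 SBE-bla HEK 293T cells, incubated overnight, then compound plus 0.25 ng/mL TGF-beta1 (stock added) for 5 hr at 37 C. Viability was read in the same wells by CellTiter-Glo luminescence after 30 min at room temperature.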

Experiment [3] is described as follows: qHTS assay to identify small molecule agonists of the TGF-beta/Smad signaling pathway - cell viability counter screen (AID 1346829). Further: top concentration of the series differs between compounds; nearly all actives have a fitted effect of over 45% in size. In outline:
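SBE-bla HEK 293T cells plated overnight, compound exposure 5 hr at 37 C. Viability read in the same wells by CellTiter-Glo luminescence after 30 min at room temperature, following the beta-lactamase read.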

Experiment [4] deals with Thyrotropin-releasing hormone receptor (Homo sapiens) (UniProt P34981). The experiment is described as follows: qHTS assay to identify small molecule antagonists of the thyrotropin-releasing hormone receptor (TRHR) signaling pathway (AID 1346877; active means well fitted inhibition curve with a large enough effect in the repeat runs, not every such curve was filed as active; further: series mostly up to about 51 µM). In outline: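 Overnight-plated (18 h, 37 °C) HEK293 cells expressing TRHR were dye-loaded 2 h, treated with compound, then stimulated with TRH at 1 nM final. Fluorescence intensity was captured every second for 3 min.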

The target is the same in experiment [5]. The experiment is described as follows: qHTS assay to identify small molecule agonists of the thyrotropin-releasing hormone receptor (TRHR) signaling pathway (AID 1346891; calls by dose curve; further: series mostly up to about 58 µM). In outline: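 Intracellular calcium rise, read as fluorescence every second for 3 min, served as the agonist signal in dye-loaded HEK293 cells expressing TRHR; each compound ran at 15 concentrations in triplicate.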

A short description of experiment [6]: Human pregnane X receptor (PXR) small molecule agonists, qHTS cell viability counter screen (AID 1346977). Further: nearly all actives have a fitted effect of over 50% in size. Further: potency means the concentration at half of the fitted maximal effect. The procedure, abridged: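 PXR-Luc HepG2, 2,000 cells/well, 5% charcoal-stripped FBS; 5hr settle; cpd 24hr, 37C/5% CO2; CellTiter-Fluor at 23hr, read 1hr later (fluorescence).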
The nature of experiment [7]: Caspase-3/7 induction in CHO-K1 cells by small molecules, qHTS cell viability counter screen (AID 1346979). Further: nearly all actives have a fitted effect of over 35% in size. Further: potency means the concentration at half of the fitted maximal effect. The procedure, abridged:
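Cells (CHO-K1, wild type) are plated at 1,500 per well and incubated 5hr. Test compounds in DMSO are then pinned in, followed by 16hr at 37C and 5% CO2. Viability is read by CellTiter-Fluor fluorescence after 1hr.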

Experiment [8] in a line: Caspase-3/7 induction in CHO-K1 cells by small molecules, qHTS assay (AID 1346980). Further: nearly all actives have a fitted effect of over 15% in size. In outline: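 Wild-type CHO-K1 cells exposed to compounds for 17hr at 37 C, 5% CO2. Caspase-3/7 activity then measured by Caspase-Glo 3/7 luminescence after 30min at room temperature.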
Experiment [9] is described as follows: Caspase-3/7 induction in HepG2 cells by small molecules, qHTS cell viability counter screen (AID 1346981). Further: series mostly up to about 92 µM; nearly all actives have a fitted effect of over 30% in size. The procedure, abridged:
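Treatment of HepG2 cells with DMSO-delivered compounds ran 16 hr at 37 C following a 5-hr pre-incubation of 2,000 cells/well. CellTiter-Fluor fluorescence, read after 1 hr, served as the viability measure in a qHTS format.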

In experiment [10] the target is Nuclear receptor subfamily 1 group I member 2 (Homo sapiens) (UniProt O75469). The experiment is described as follows: Human pregnane X receptor (PXR) small molecule agonists, qHTS assay (AID 1346982). Further: nearly all actives have a fitted effect of over 35% in size. Further: potency means the concentration at half of the fitted maximal effect. In outline:
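Stable HepG2 line reporting PXR-mediated CYP3A4 expression via luciferase. Treatment: 24 hr with compounds in DMSO at 37 C. Detection: ONE-Glo luminescence.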

In experiment [11] the target is Nuclear receptor subfamily 1 group I member 2 (Rattus norvegicus) (UniProt Q9R1A7). The experiment is described as follows: Rat pregnane X receptor (rPXR) activation by small molecules, qHTS assay (AID 1346983). Further: nearly all actives have a fitted effect of over 20% in size. Further: potency means the concentration at half of the fitted maximal effect. To be noted: rPXR luciferase reporter cells, One-Glo luminescence, 24 h; max activation: stronger effect = higher value. In outline: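 Cell-based rPXR activation assay: rPXR cells, 2,000 per well, rested 5hr at 37 C, then exposed to compounds in DMSO for 24 hr at 37 C. Luciferase activity read by One-Glo luminescence after 30 min at room temperature.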

Experiment [12] deals with Nuclear receptor subfamily 1 group I member 2 (Homo sapiens) (UniProt O75469). The experiment is described as follows: Human pregnane X receptor (PXR) activation by small molecules, qHTS assay (AID 1346985). Further: nearly all actives have a fitted effect of over 40% in size. In outline: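 DPX-2 cells (HepG2 co-transfected with a PXR response element and a CYP3A4-promoter luciferase construct) were seeded at 2,000 per well, rested 5 hr at 37C, then exposed to DMSO-dissolved compounds for 24 hr. Activation was read as luciferase luminescence.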

Experiment [13] deals with Cytochrome P450 2D6 (Homo sapiens) (UniProt P10635). The experiment is described as follows: Cytochrome P450 Family 2 Subfamily D Member 6 (CYP2D6) small molecule antagonists: luciferase reporter qHTS assay (AID 1671196). Further: nearly all actives have a fitted effect of over 50% in size. Further: potency means the concentration at half of the fitted maximal effect. In outline:
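Chemicals tested for interference with CYP2D6 activity; proluciferin substrate, NADPH regeneration, 1 h at room temperature, luminescent detection.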
(Reporter assays use an easily measured gene product as a stand-in for the process of interest.)

Experiment [14] concerns the target Cytochrome P450 2C19 (Homo sapiens) (UniProt P33261). The experiment is described as follows: Cytochrome P450 Family 2 Subfamily C Member 19 (CYP2C19) small molecule antagonists: luciferase reporter qHTS assay (AID 1671197). Further: nearly all actives have a fitted effect of over 65% in size. Further: potency means the concentration at half of the fitted maximal effect. The procedure, abridged: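 P450-Glo CYP2C19 system: enzyme-substrate mix with compound 10 min at room temperature, then NADPH regeneration solution, 1 h at 37C. Proluciferin-to-luciferin conversion detected by luminescence after 20 min with detection reagent; ketoconazole as positive control.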

Experiment [15] concerns the target Cytochrome P450 2C9 (Homo sapiens) (UniProt P11712). The experiment is described as follows: Cytochrome P450 Family 2 Subfamily C Member 9 (CYP2C9) small molecule antagonists: luciferase reporter qHTS assay (AID 1671198). Further: nearly all actives have a fitted effect of over 50% in size. Further: potency means the concentration at half of the fitted maximal effect. In outline:
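P450-Glo proluciferin substrate with CYP2C9 enzyme; 10 min RT preincubation, then NADPH regeneration 1 h at 37C; luciferin detection reagent 20 min RT, luminescence in relative luminescence units.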

The target in experiment [16] is Cytochrome P450 1A2 (Homo sapiens) (UniProt P05177). The experiment is described as follows: Cytochrome P450 Family 1 Subfamily A Member 2 (CYP1A2) small molecule antagonists: luciferase reporter qHTS assay (AID 1671199). Further: nearly all actives have a fitted effect of over 50% in size. Further: potency means the concentration at half of the fitted maximal effect. The procedure, abridged: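 Read-out is luminescence from luciferin detection reagent (20 min) proportional to CYP1A2 activity; compounds in DMSO preincubated 10 min with enzyme and proluciferin substrate, then NADPH regeneration solution, 1 h, room temperature.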

In experiment [17] the target is Voltage-gated inwardly rectifying potassium channel KCNH2 (Homo sapiens) (UniProt Q12809). The experiment is described as follows: Human Ether-a-go-go-Related Gene (hERG) channel small molecule antagonists: fluorescence cell-based qHTS assay (AID 1671200). In outline: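 Channel function was assessed by thallium flux. Cells seeded the previous day and kept at 37 C took up FluxOR II dye over 1 h in the dark at room temperature, then sat another 10 min before stimulation.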
Background: Block of hERG is tested as a sign of cardiac risk.

Experiment [18] in a line: Caspase-3/7 induction in HepG2 cells by small molecules, qHTS assay (AID 1346978). Further: nearly all actives have a fitted effect of over 15% in size. The procedure, abridged:
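Wild-type HepG2 cells, 2,000/well, settled 5 hr at 37 C and 5% CO2, then compound-treated for 17 hr; caspase-3/7 activity read by luminescent Caspase-Glo 3/7 after 30 min at room temperature.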

For experiment [19], the target named is Cytochrome P450 3A4 (Homo sapiens) (UniProt P08684). The experiment in a line: Cytochrome P450 Family 3 Subfamily A Member 4 (CYP3A4) small molecule antagonists: luciferase reporter qHTS assay (AID 1671201). The procedure, abridged:
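Compounds in DMSO were pin-transferred onto CYP3A4 enzyme-substrate mix and held 10 min at room temperature. NADPH regenerating solution started the reaction for 1 h; luciferin detection reagent stopped it, and luminescence was read after 20 min.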

Experiment [20] in a line: qHTS assay to identify small molecule agonists of the TGF-beta/Smad signaling pathway (AID 1346859; active means well fitted activation curve with a large enough effect in the signal ratio in the repeat runs, not every such curve was filed as active; the % refers to the signal ratio; further: series mostly up to about 77 µM). The procedure, abridged:
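SBE-bla HEK 293T, 4,000 cells/well, plated o/n; cpd in DMSO, 5 hr, 37 C/5% CO2; B/G FRET substrate 2 hr RT; ex 405, em 460/530 nm.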
On the % scale 0 is the no-effect control and ±100 the full control effect.

Nuclear receptor subfamily 1 group I member 2 (Homo sapiens), sequence (O75469 whole entry, looked up): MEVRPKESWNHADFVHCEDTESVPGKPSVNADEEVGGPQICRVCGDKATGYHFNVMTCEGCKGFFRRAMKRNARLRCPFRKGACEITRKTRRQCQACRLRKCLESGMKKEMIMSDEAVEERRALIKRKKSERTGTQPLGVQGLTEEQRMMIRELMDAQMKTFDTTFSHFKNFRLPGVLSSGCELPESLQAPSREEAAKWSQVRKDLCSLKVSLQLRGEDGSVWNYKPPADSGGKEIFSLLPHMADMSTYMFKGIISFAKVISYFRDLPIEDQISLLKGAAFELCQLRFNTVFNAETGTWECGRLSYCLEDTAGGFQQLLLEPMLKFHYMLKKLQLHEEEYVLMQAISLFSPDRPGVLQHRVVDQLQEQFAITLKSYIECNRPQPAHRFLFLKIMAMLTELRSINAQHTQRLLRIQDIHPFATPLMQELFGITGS
Cytochrome P450 2C9 (Homo sapiens), sequence (P11712 whole entry, looked up): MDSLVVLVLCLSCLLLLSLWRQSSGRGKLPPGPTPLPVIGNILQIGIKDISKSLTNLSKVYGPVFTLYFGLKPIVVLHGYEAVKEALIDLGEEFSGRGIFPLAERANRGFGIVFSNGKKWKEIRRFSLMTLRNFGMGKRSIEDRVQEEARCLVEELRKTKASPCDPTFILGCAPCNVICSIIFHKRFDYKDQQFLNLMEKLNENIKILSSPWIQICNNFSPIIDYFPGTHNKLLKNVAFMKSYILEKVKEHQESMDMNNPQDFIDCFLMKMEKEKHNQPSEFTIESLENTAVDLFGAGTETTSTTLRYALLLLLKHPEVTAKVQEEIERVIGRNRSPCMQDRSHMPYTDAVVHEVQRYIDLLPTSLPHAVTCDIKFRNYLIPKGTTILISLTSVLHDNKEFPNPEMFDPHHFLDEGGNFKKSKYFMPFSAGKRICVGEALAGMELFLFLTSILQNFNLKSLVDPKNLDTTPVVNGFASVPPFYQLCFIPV
Cytochrome P450 2C19 (Homo sapiens), sequence (P33261 whole entry, looked up): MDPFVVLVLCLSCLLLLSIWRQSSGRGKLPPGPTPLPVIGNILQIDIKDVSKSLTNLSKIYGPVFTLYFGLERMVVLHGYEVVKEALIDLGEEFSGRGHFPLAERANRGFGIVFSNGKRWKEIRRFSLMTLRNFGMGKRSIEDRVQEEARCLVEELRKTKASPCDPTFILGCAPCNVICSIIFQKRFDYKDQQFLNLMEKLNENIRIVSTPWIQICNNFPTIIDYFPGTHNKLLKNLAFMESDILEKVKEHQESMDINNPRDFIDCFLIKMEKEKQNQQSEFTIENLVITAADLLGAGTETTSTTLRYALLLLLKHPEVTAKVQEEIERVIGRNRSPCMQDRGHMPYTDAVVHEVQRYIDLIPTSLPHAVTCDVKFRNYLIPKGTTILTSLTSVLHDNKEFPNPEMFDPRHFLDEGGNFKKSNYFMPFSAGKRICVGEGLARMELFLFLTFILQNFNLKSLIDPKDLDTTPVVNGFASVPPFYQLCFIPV
Thyrotropin-releasing hormone receptor (Homo sapiens), sequence (P34981 whole entry, looked up): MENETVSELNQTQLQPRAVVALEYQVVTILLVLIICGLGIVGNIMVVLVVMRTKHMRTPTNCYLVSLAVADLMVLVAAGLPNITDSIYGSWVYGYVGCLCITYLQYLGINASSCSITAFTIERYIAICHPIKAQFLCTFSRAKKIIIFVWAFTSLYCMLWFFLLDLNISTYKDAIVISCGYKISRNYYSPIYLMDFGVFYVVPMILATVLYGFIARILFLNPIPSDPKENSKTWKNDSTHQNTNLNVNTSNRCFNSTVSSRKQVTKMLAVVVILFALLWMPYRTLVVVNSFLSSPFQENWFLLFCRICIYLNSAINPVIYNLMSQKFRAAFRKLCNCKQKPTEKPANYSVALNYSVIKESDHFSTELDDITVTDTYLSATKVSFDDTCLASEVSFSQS
Cytochrome P450 1A2 (Homo sapiens), sequence (P05177 whole entry, looked up): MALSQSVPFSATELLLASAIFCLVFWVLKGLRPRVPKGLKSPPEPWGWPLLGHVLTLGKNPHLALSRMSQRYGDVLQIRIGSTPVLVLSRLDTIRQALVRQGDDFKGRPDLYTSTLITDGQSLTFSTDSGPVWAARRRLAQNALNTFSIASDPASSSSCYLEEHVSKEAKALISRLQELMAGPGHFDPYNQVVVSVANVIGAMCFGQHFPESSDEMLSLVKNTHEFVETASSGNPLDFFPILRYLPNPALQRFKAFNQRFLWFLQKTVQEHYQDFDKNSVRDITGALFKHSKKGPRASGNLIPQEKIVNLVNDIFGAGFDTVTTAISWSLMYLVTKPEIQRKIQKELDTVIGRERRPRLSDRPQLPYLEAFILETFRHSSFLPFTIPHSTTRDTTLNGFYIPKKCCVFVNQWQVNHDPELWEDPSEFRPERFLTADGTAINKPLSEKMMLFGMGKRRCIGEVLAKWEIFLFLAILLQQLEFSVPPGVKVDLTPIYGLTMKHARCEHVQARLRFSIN
Cytochrome P450 2D6 (Homo sapiens), sequence (P10635 whole entry, looked up): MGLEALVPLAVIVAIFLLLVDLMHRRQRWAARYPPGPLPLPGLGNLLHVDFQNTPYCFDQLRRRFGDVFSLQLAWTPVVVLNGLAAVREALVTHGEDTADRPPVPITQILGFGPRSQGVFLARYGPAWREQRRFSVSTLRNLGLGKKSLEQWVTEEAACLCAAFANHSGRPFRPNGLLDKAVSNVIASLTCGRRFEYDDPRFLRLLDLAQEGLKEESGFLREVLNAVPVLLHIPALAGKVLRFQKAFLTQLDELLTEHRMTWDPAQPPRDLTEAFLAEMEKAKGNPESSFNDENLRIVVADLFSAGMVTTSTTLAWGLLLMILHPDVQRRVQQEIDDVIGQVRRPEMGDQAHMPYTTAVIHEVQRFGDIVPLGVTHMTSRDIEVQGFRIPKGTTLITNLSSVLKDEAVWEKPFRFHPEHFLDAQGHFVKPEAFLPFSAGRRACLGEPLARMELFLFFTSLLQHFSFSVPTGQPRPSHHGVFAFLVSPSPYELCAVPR
Nuclear receptor subfamily 1 group I member 2 (Rattus norvegicus), sequence (Q9R1A7 whole entry, looked up): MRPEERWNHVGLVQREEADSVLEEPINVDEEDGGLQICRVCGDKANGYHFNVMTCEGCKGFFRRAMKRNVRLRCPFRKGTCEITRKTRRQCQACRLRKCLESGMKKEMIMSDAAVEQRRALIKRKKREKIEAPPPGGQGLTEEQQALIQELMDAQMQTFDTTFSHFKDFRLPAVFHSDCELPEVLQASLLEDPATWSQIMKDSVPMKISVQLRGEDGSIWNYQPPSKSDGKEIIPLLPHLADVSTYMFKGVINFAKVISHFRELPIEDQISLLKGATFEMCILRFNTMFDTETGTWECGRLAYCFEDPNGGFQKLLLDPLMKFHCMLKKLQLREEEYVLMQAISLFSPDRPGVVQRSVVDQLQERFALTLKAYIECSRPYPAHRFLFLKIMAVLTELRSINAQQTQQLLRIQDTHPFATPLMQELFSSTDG
Voltage-gated inwardly rectifying potassium channel KCNH2 (Homo sapiens), sequence (Q12809 whole entry, looked up): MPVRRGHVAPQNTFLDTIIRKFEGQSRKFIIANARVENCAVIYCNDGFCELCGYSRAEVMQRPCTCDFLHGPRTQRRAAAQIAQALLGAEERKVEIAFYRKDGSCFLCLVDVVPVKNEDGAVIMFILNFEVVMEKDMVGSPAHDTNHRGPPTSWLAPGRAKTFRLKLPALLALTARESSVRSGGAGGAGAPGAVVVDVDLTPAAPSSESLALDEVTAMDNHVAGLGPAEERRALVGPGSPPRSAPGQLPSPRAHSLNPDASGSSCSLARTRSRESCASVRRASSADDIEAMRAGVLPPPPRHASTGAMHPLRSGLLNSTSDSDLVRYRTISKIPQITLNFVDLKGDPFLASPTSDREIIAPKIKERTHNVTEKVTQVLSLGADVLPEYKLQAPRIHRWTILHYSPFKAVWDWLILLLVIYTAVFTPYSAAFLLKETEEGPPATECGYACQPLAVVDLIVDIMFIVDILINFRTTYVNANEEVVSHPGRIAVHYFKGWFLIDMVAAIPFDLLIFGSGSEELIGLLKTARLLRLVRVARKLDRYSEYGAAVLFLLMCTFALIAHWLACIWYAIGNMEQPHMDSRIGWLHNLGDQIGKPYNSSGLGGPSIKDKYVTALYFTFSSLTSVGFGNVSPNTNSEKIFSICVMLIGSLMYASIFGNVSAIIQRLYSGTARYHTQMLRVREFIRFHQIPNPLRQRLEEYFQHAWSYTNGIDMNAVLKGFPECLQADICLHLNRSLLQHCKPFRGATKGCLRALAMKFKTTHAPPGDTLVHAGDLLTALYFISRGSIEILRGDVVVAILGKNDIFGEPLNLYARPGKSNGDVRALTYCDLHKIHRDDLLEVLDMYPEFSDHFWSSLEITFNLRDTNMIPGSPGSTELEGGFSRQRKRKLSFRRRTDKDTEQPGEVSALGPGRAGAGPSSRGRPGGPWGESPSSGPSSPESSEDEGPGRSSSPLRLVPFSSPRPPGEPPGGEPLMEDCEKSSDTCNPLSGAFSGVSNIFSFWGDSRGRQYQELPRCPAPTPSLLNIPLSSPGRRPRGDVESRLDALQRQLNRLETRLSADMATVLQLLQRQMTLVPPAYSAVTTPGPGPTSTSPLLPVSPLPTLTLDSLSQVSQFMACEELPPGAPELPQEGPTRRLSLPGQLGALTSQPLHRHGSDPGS
Cytochrome P450 3A4 (Homo sapiens), sequence (P08684 whole entry, looked up): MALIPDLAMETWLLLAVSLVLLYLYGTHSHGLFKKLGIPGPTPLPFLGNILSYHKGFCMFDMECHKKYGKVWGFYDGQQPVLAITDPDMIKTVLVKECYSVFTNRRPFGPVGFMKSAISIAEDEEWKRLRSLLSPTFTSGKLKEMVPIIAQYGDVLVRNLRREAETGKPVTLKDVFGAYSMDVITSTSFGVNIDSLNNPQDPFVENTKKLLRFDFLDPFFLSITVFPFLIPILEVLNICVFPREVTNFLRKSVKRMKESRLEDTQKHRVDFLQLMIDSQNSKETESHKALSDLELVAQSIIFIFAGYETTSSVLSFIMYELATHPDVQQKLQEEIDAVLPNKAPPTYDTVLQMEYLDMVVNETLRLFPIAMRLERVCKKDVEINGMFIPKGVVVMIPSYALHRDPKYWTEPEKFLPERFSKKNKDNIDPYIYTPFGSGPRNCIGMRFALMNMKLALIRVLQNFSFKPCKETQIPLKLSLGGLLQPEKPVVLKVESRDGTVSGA

Consider `C=CCNC(N)=S`, for which the Potency in experiment [1] is 21.2 µM (active) and inactive; in [13] it was 61.9 µM (active) and inactive; in [14], 69.4 µM (active) and inactive. Also, the Potency entry in experiment [2], in experiment [3], in [4], in experiment [6], in experiment [7] and in experiment [9] was “inactive” each time. The Potency result in experiment [10], in experiment [12], in experiment [15] and in experiment [16] was “inactive” each time. Besides, the molecule was classed as inactive in experiment [5], in experiment [8] and in experiment [17]. The max activation in experiment [11] is -2.6% (inactive).

In the case of `C[C@H]1C[C@@H]2[C@H]([C@@H](O)C[C@@]3(C)[C@H]2CC[C@]3(O)C(=O)CO)[C@@]2(C)C=CC(=O)C=C12`, the Potency entry in experiment [1], in experiment [2], in experiment [3], in [6], in experiment [18] and in experiment [7] was “inactive” throughout. Besides, the Potency result in experiment [9] and in experiment [16] was “inactive” in each case. The result in [8] and in [17] was inactive. Further, the Potency in experiment [11] was 1.58 µM (active).

As for `C#C[C@]1(O)CC[C@H]2[C@@H]3CCC4=CC(=O)CC[C@@H]4[C@H]3CC[C@@]21C`, the Potency result in [1], in [2], in [3], in experiment [6], in experiment [18] and in experiment [9] was “inactive” throughout. Moreover, the Potency result in experiment [12], in [13] and in [16] was “inactive” in each case. Further, the Potency was 61.1 µM (active) in [7]; 48.6 µM (active) in [10]; 5.03 µM (active) and 4.36 µM (active) in experiment [14]. For the same molecule, the molecule was classed as inactive in experiment [8] and in experiment [17]. The max activation in experiment [11] was -1% (inactive).

For the molecule `c1ccc(OCCOc2ccccc2)cc1`, the Potency entry in [1], in [2], in [3], in [6], in [9] and in [13] was “inactive” throughout. Also, the Potency result in [19] is “inactive”. Besides, the outcome in experiment [8] and in [17] was inactive. For the same molecule, the Potency in [10] is 61.1 µM (active) and 24.3 µM (active); in experiment [14] it was 5.02 µM (active) and 5.03 µM (active); in experiment [15] it was 28.2 µM (active) and 22.4 µM (active); in [16] it was 15.9 µM (active) and 20 µM (active).

In the case of `CCN(CC)c1ccc(C(=O)c2ccccc2C(=O)O)c(O)c1`, the Potency entry in experiment [1], in [2], in experiment [3], in experiment [4], in [6] and in experiment [18] was “inactive” each time. Further, the Potency result in [9], in [13] and in experiment [16] was “inactive” in each case. Also, the result in [5], in experiment [8] and in experiment [17] was inactive. In addition, the Potency in experiment [10] was 27.4 µM (active) and 19.3 µM (active); in [14], 71.3 µM (active) and inactive; in [15], 35.7 µM (active) and 31.7 µM (active).

In the case of `C=C(C)C(=O)Nc1ccc(Cl)c(Cl)c1`, the Potency entry in experiment [1], in experiment [2], in experiment [3], in experiment [4], in experiment [6] and in [9] was “inactive” each time. Further, the result in [5], in experiment [8] and in experiment [17] was inactive. The Potency is 61.8 µM (active) and 54.3 µM (active) in experiment [10]; 22.7 µM (active) and 31.6 µM (active) in experiment [14]; 36 µM (active) and 63 µM (active) in [15]; 2.86 µM (active) and 5 µM (active) in experiment [16].

Take `CN(C)CCC(c1ccc(Cl)cc1)c1ccccn1` (configuration not stated): the Potency entry in experiment [2], in experiment [3], in experiment [4] and in experiment [9] was “inactive” in each case. Also, the outcome in [20], in experiment [5] and in [8] was inactive. In addition, the Potency in [6] is 44.7 µM (active).
